Experimental data: PubChem BioAssay (NCATS)
Inconclusive results are not listed. Entries that show only a call come without a potency. Unmarked numbers belong to inactive results. Activity calls are given as the source filed them. The call rests on the fitted dose curve; in most records, active means well fitted curve in the direction sought with a large enough effect; inconclusive means small, poorly fitted or top-dose-only effect, or another doubt; inactive means no such curve, though single readings can be large; an effect the other way counts as inactive or inconclusive.

Key:
[1] = biological target: Aldehyde dehydrogenase, mitochondrial (Homo sapiens) (UniProt P05091); assay: qHTS for Inhibitors of the Aldehyde Dehydrogenase Family (ALDH2) Primary screen (AID 2061308); details: ALDH2 enzyme inhibition qHTS, 1536-well; series mostly up to 56 µM; further: nearly all actives have a fitted effect of over 55% in size; further: potency means the concentration at half of the fitted maximal effect
[2] = biological target: Retinaldehyde dehydrogenase 3 (Homo sapiens) (UniProt P47895); assay: qHTS for Inhibitors of the Aldehyde Dehydrogenase Family (ALDH1A3) Primary screen (AID 2061315); details: ALDH inhibition qHTS; series mostly up to 56 µM

Compound | Potency [1] | Potency [2] | activity change, negative = inhibition [1] | activity change, negative = inhibition [2]
CCCn1c(-c2ccc(F)cc2)nc2c(NCC(C)(C)CN(C)C)nc(C)nc21 | inactive | inactive |  | 
Cc1ccc(-c2ccc(=O)n(CC(=O)N(C3CCCCC3)C3CC3)n2)cc1 | inactive | inactive |  | 
Cc1c(Cl)cccc1S(=O)(=O)Nc1nc(NCCc2ccccc2)nc2c1CN(Cc1ccccc1)CC2 | inactive | inactive |  | 
CCN(CC)CCCC(C)n1c(-c2ccccc2)nc2c(N3CCOCC3)nc(C)nc21 (configuration not stated) | inactive | inactive |  | 
COc1ccc(C2=Nn3c(nnc3-c3ccccc3O)SC2)c(OC)c1 | inactive | inactive |  | 
Cc1cc2c(s1)c1cnn(Cc3ccc4ccccc4c3)c(=O)c1n2C | inactive | inactive |  | 
CSc1ccccc1-c1ncc(C)c(NCc2ccc(-c3cccnc3)cc2)n1 | inactive | inactive |  | 
O=C(Nc1ccc(-c2ccccc2)cc1)[C@H](Cc1ccc(O[S+](=O)([O-])c2cccc3cnccc23)cc1)N[S+](=O)([O-])c1cccc2cnccc12 | inactive | inactive |  | 
CC(=O)NC1CCN(c2nc(-c3ccc(Br)cc3)cs2)CC1 | inactive | inactive |  | 
CC(C)(C)n1cnc2cc(C(=O)N3CCCCC3)ccc21 | inactive | inactive |  | 
O=C(c1ccccc1O)N(Cc1cccs1)Cc1cccs1 | inactive | inactive |  | 
Cc1c(P(=S)(c2ccccc2)c2ccccc2)c2ccccc2n1CCCc1ccccc1 | inactive | inactive |  | 
FC(F)(F)c1cccc(N2CCN(C(=S)Nc3cc(C(F)(F)F)ccn3)CC2)c1 | inactive | inactive |  | 
Cc1ccc(OCCn2c(CCNC(=O)c3ccncc3)nc3ccccc32)cc1 | inactive | inactive |  | 
O=S(=O)(c1ccc2c(c1)OCCO2)N1CCN(S(=O)(=O)c2cc(F)c(Br)cc2F)CC1 | inactive | inactive |  | 
O=C(CNC(=O)c1cccc2ccccc12)OC(C(=O)Nc1cc(C(F)(F)F)ccc1Cl)c1ccccc1 (configuration not stated) | inactive | inactive |  | 
Cc1ccc(OCCn2c(CCNC(=O)c3ccc(Br)o3)nc3ccccc32)cc1 | inactive | inactive |  | 
O=c1c2[nH]c3cc(Br)sc3c2cnn1Cc1ccccc1F | inactive | inactive |  | 
COc1ccc(N2Cc3cccc(C(=O)O)c3C2=O)cc1OC | inactive | inactive |  | 
O=C(Nc1ncc(Cc2ccc(C(F)(F)F)cc2)s1)c1ccc(-c2cccnc2)o1 | inactive | inactive |  | 
CC(C)(C)N[S+](=O)([O-])c1cccc(-c2nnc(SCc3ccc(C(=O)O)cc3)n2-c2ccc(F)cc2)c1 | inactive | inactive |  | 

Compound | Potency [1] | Potency [2] | activity change, negative = inhibition [1] | activity change, negative = inhibition [2]
COc1cccc(CNc2ccc(S(=O)(=O)Nc3ncccn3)cc2)c1O | inactive | inactive |  | 
Cc1cc(-c2nnc3n2CCCCCCC3)c(C)n1-c1ccccc1 | inactive | inactive |  | 
c1ccc(C2Nc3cccc4cccc(c34)N2)cc1 | inactive | inactive |  | 
O=C1c2ccc(Nc3ccc(F)cc3F)cc2CCc2ccc(OCC(O)CO)cc21 (configuration not stated) | inactive | inactive |  | 
Cc1cc(NS(=O)(=O)c2ccc(NC(=O)Cc3ccc(Cl)c(F)c3)cc2)no1 | inactive | inactive |  | 
C[C@H]1CN(S(=O)(=O)c2ccc3c(c2)OCCO3)CCN1S(=O)(=O)c1c(F)cccc1F | inactive | inactive |  | 
Cc1cc2c(s1)c1cnn(Cc3ccc(Br)cc3)c(=O)c1n2C | inactive | inactive |  | 
Cc1c(P(=S)(c2ccccc2)c2ccccc2)c2ccccc2n1C(=O)Cc1ccccc1 | inactive | inactive |  | 
OCc1cn(Cc2ccc(O)c3ncccc23)cn1 | inactive | inactive |  | 
CC1OC(OC2C(O)COC(O[C@@H]3[C@@H](O)[C@@H](O)[C@H](OC4C(OC(=O)[C@]56CCC(C)(C)CC5C5=CCC7[C@@]8(C)C[C@H](O)[C@H](OC9OC(CO)C(O)C(O)C9O)[C@@](C)(CO)C8[C@H](O)C[C@@]7(C)[C@]5(C)CC6)OCC(O)C4O)O[C@H]3C)C2O)C(O)C(O)C1O (some centres not stated) |  |  | 13.1% [at 11.2 µM] | 4.77% [at 11.2 µM]
O=S(=O)(NC1CCN(S(=O)(=O)c2c(F)cccc2F)C1)c1ccc2c(c1)OCCO2 (configuration not stated) | inactive | inactive |  | 
CC1=C(C(=O)Nc2ccccc2)C(c2ccccc2Br)N=C(Nc2nc3ccccc3o2)N1 (configuration not stated) | inactive | inactive |  | 
Fc1cnc(-c2ccccc2C(F)F)nc1NCC1CCN(c2cnccn2)C1 (configuration not stated) | inactive | inactive |  | 
O=c1[nH]ccc2nc(-c3ccc(CN4CCC(c5nc(-c6ccccn6)n[nH]5)CC4)cc3)c(-c3ccccc3)cc12 | inactive | inactive |  | 
c1ccc(COc2cccc(-c3nc4ccccc4s3)c2)cc1 | inactive | inactive |  | 
CCC(=O)NC(C)c1cc(Cl)c2cccnc2c1O (configuration not stated) | inactive | inactive |  | 
Cc1nc(CCN(C)c2ncnc3ccc(-c4ccc5c(c4)OCO5)cc23)cs1 | inactive | inactive |  | 
N=c1c2c(ccn1CCCCc1ccccc1)Oc1ccc3ccccc3c1C2c1ccccc1 (configuration not stated) | inactive | inactive |  | 
CC1CCC(C(=O)Nc2ccc([S+](=O)([O-])Nc3nccs3)cc2)CC1 (configuration not stated) | inactive | inactive |  | 
Cc1cc(C)nc(NC(=S)N2CCN(c3ccc(F)c(F)c3)CC2)c1 | inactive | inactive |  | 
O=S(=O)(c1ccc2c(c1)OCCO2)N1CCN(S(=O)(=O)c2ccco2)CC1 | inactive | inactive |  | 

Compound | Potency [1] | Potency [2] | activity change, negative = inhibition [1] | activity change, negative = inhibition [2]
COc1cc(O)c(C(CC(=O)N2CCCC(COc3ccc(F)cc3)C2)c2ccc3c(c2)OCO3)c(OC)c1 (configuration not stated) | inactive | inactive |  | 
Cc1ccc(S(=O)(=O)Nc2cnccc2C(=O)Nc2ccncc2)cc1 | inactive | inactive |  | 
COc1ccc(C(=O)Nc2nc(-c3ccccc3)cs2)c(NS(=O)(=O)c2ccc(C)cc2)c1 | inactive | inactive |  | 
Cc1ccc(Cn2ncc3c4sc(C)cc4n(C)c3c2=O)cc1 | inactive | inactive |  | 
C=CCNc1oc(-c2cccc(F)c2)nc1C#N | inactive | inactive |  | 
O=S(=O)(c1ccc2ccccc2c1)N1CCN(S(=O)(=O)c2c(F)cccc2F)CC1 | inactive | inactive |  | 
Fc1cc(Nc2nc(-c3ccncc3)nc3ccccc23)ccc1C(F)(F)F | inactive | inactive |  | 
Cc1ccccc1C(C(=O)NC1CCCCC1)N(C(=O)Cn1cnc2ccccc21)c1cccc(F)c1 (configuration not stated) | inactive | inactive |  | 
Cc1ccc(-c2cc(C(=O)Nc3ccccc3Cl)c3ccccc3n2)cc1C | inactive | inactive |  | 
CC(C)(C)OC(=O)NCc1nnc(C(C(=O)OCc2ccccc2)c2ccccc2)s1 (configuration not stated) | inactive | inactive |  | 
COC(=O)C1=C(C)NC(COC(N)=O)=C(C(=O)OC(C)C)C1c1cccc(Cl)c1Cl (configuration not stated) | inactive | inactive |  | 
Cc1cnc(-c2ccccc2C(C)C)nc1NCc1ccc(C2CCCNC2)cc1 (configuration not stated) | inactive | inactive |  | 
COc1ccc2c(c1)Oc1nc(-c3ccc(C)cc3)nc(SCC(=O)Nc3cccc(C(=O)O)c3)c1C2 | inactive | inactive |  | 
CC(=O)Nc1ccc(-c2nc3ccccc3s2)cc1 | inactive | inactive |  | 
CC(=O)c1ccccc1-c1csc2ncnc(Sc3nnnn3C)c12 | inactive | inactive |  | 
Cc1cnc(-c2ccccc2C(C)C)nc1N(C)Cc1ccc(-c2cccnc2)cc1 | inactive | inactive |  | 
CN(C)c1cccc(-c2nc(N3CCC(C(N)=O)CC3)ncc2F)c1 | inactive | inactive |  | 
Cc1ccc(S(=O)(=O)Nc2ccc(Br)cc2C(=O)Nc2nc(-c3ccccc3)cs2)cc1 | inactive | inactive |  | 
O=C(OCC#CCSc1nnc(-c2cccc3ccccc23)o1)C1CCCC1 | inactive | inactive |  | 
COc1cc(F)c(S(=O)(=O)N2CCCN(S(=O)(=O)c3ccc(N)cc3)CC2)c(F)c1 | inactive | inactive |  | 
Cc1nc(-c2ccc(S(=O)(=O)Nc3ccc(C)c(C)c3)s2)cs1 | inactive | inactive |  | 

Compound | Potency [1] | Potency [2] | activity change, negative = inhibition [1] | activity change, negative = inhibition [2]
Nc1cccc(OCCn2c(CCNC(=O)C3CCCCC3)nc3ccccc32)c1 | inactive | inactive |  | 
C=C1C(=O)OC2CC(C)=C(C(C)CCCOC(C)=O)C(OC(=O)CC(C)CC)C12 (configuration not stated) | inactive | inactive |  | 
N#Cc1cccc(-c2ccc(NC(=O)c3cccs3)cn2)c1 | inactive | inactive |  | 
NC(=O)C1CCN(c2nc(-c3ccc(OCc4ccccc4)cc3)cs2)CC1 | inactive | inactive |  | 
Cc1ccc(-c2cc(C(=O)Nc3cccc4ccccc34)c3ccccc3n2)cc1C | inactive | inactive |  | 
COc1ccc(OC)c(C2=Nn3c(nnc3-c3ccccc3C)SC2)c1 | inactive | inactive |  | 
CC(C)(C)OC(=O)N1CCN(c2ccc(NCc3ncc(-c4ccc(C#N)cc4)s3)cc2)CC1 | 4.47 µM (active) | inactive |  | 
COc1ccccc1S(=O)(=O)Nc1cnccc1C(=O)Nc1nc(-c2ccccc2)cs1 | inactive | inactive |  | 
O=C(Nc1nnc(COc2ccc(Cl)cc2)s1)c1cccs1 | inactive | inactive |  | 
C/C=C1\[C@H](O[C@@H]2O[C@H](CO)[C@@H](O)[C@H](O)[C@H]2O)OC=C(C(=O)OCCc2ccc(O)cc2)[C@H]1CC(=O)OCCc1ccc(O)cc1 | inactive | inactive |  | 
CC(=O)CC(=O)Nc1ccc(Cl)c(C(F)(F)F)c1 | inactive | inactive |  | 
C[C@H]1CN(S(=O)(=O)c2c(F)cccc2F)CCN1S(=O)(=O)c1ccc2c(c1)OCCO2 | inactive | inactive |  | 
O=S(=O)(c1ccc(Br)cc1)N1CCN(S(=O)(=O)c2ccc3c(c2)OCCO3)CC1 | inactive | inactive |  | 
Cc1cc(C)c(C)c(S(=O)(=O)N2CCN(S(=O)(=O)c3ccc4c(c3)OCCO4)CC2)c1C | inactive | inactive |  | 
CCC(C)/C=C(C)/C=C/C1=CC2=C(Cl)C(=O)C(C)(OC(C)=O)C(=O)C2(O)C(OC)O1 (configuration not stated) | inactive | inactive |  | 
N#Cc1ccc(C[C@@H](NS(=O)(=O)c2ccc(C(=O)O)cc2)C(=O)O)cc1 | inactive | inactive |  | 
N[C@@H](Cc1ccc(O[S+](=O)([O-])c2cccc3cccnc23)cc1)C(=O)N1CCN(c2ccccc2)CC1 | inactive | inactive |  | 
CC(C)Nc1cccc(S(=O)(=O)N2CCCN(S(=O)(=O)c3ccc4c(c3)OCCO4)CC2)c1 | inactive | inactive |  | 
